PubChem BioAssay (NCATS)
Records with an inconclusive call do not appear. Unmarked numbers belong to inactive results. The call rests on the fitted dose curve; in most records, active means well fitted inhibition curve with a large enough effect; inconclusive means small, poorly fitted or top-dose-only effect; inactive means flat fitted curve, though single readings scatter.

These molecules were tested against Aldehyde dehydrogenase, mitochondrial (Homo sapiens) (UniProt P05091) (assay: qHTS for Inhibitors of the Aldehyde Dehydrogenase Family (ALDH2) Primary screen (AID 2061308;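 further: plate controls were vehicle for no effect and reference inhibitor for full effect; nearly all actives have a fitted effect of over 55% in size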)). Details: ALDH2 enzyme inhibition qHTS, 1536-well; series mostly up to 56 µM; activity change, negative = inhibition: at the top concentration.
`CN1CCN(c2ccc(-c3cc(O)c4ncccc4c3)cc2)CC1` was tested, and the “activity change, negative = inhibition” value was -0.93%.
In the case of `Cc1ccc(-c2cc(C(=O)Nc3ccccn3)c3ccccc3n2)cc1C`, the “activity change, negative = inhibition” value is reported as 2.57%.
For `O=C(O)c1cccc(-c2noc(-c3ccccc3C(F)(F)F)n2)c1`, the “activity change, negative = inhibition” value was -11.1%.
With `Cc1ccsc1CN(C)c1ncnc2ccc(-c3ccc(C(=O)N(C)C)o3)cc12` the “activity change, negative = inhibition” value was -13.9%.
In the case of `CC(C)c1ccccc1-c1nccc(NCc2ccc(-c3cccnc3)cc2)n1`, the “activity change, negative = inhibition” value is reported as 36.7%.
With `Cc1ccc(Nc2c(F)cccc2Cl)c(CC(=O)O)c1` the “activity change, negative = inhibition” value was -11.5%.
With `Cc1ccnc(NC(=S)N2CCc3cccc(C(F)(F)F)c3C2)c1` the “activity change, negative = inhibition” value was -16%.
In the case of `COc1ccccc1-c1nc(-c2cccc(C(=O)O)c2)no1`, the “activity change, negative = inhibition” value is reported as 6.14%.
`Cc1ccnc(NC(=S)N2CCCC(Nc3cccc(C(F)(F)F)c3)C2)c1` (stereo not drawn) was tested, and the “activity change, negative = inhibition” value was -2.64%.
For `O=C(O)c1cccc(-c2noc(-c3ccccc3Cl)n2)c1`, the “activity change, negative = inhibition” value was 8.17%.
For `COc1cc(NS(=O)(=O)c2ccc(C)cc2)c2ncccc2c1`, the “activity change, negative = inhibition” value was -22.6%.
`COc1ccc(C2Nc3cccc4cccc(c34)N2)cc1` was tested, and the “activity change, negative = inhibition” value was -11.6%.
`N#Cc1cccc(CSc2nc3ncc(Br)cc3[nH]2)c1` was tested, and the “activity change, negative = inhibition” value was -14.3%.
With `OC/C=C/c1ccc(O[C@@H]2O[C@H](CO)[C@@H](O)[C@H](O)[C@H]2O)cc1` the “activity change, negative = inhibition” value was -6.17%.
With `COc1ccc(C(=O)OC2C3C=COC(OC4OC(CO)C(O)C(O)C4O)C3C3(CO)OC23)cc1OC` (stereo not drawn) the “activity change, negative = inhibition” value was -6.05% [at 28 µM].
For `CN(C)c1ccc(-c2nc3ccccc3s2)cc1`, the “activity change, negative = inhibition” value was 5.91%.
For `C/C(=C\c1ccc(F)cc1)C1Nc2cccc3cccc(c23)N1`, the “activity change, negative = inhibition” value was -15.2%.
With `CC(C)(C)OC(=O)N1CCN(c2ccc(NCc3ccc4c(c3)OCO4)cc2)CC1` the “activity change, negative = inhibition” value was -15.9%.
